Residue numbers refer to the chain shown, from its start.

Holding throughout (assay): protein-binding microarray (PBM); PBM: ~300 nM protein, 6 mM HEPES pH 7.8, 80 mM KCl, 0.5 mM EDTA, 0.5 mM EGTA, 6% glycerol, 35 ng/ul poly-dIdC, 1% milk, 1 h, room temperature; Ap Aiptasia and Nv Nematostella (sea anemones) / Co Capsaspora / Aq Amphimedon (sponge) / Dm Drosophila / Hu human; RHD is the Rel homology domain; high values mean tight binding
What all share (conditions): dsDNA, one strand shown

Test [1] concerns the target T1, GST-Ap-NF-kB RHD (Exaiptasia pallida (Aiptasia), UniProt A0A913YAJ5 2-422).
T1 sequence: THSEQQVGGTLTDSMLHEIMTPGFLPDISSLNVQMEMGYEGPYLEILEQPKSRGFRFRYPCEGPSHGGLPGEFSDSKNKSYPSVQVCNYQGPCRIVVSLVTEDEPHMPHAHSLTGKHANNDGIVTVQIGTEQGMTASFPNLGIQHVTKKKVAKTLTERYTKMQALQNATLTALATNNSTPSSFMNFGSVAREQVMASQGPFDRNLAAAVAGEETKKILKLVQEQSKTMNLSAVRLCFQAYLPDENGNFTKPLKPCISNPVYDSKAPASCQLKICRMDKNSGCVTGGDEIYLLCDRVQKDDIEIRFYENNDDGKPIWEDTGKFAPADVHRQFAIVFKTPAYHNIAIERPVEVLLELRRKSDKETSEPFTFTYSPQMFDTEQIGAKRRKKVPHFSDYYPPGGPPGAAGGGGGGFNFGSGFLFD

Test [2] concerns the target T2, GST-Nv-NF-kB (Cys allele) (Nematostella vectensis, UniProt E5G601 2-411).
T2 sequence: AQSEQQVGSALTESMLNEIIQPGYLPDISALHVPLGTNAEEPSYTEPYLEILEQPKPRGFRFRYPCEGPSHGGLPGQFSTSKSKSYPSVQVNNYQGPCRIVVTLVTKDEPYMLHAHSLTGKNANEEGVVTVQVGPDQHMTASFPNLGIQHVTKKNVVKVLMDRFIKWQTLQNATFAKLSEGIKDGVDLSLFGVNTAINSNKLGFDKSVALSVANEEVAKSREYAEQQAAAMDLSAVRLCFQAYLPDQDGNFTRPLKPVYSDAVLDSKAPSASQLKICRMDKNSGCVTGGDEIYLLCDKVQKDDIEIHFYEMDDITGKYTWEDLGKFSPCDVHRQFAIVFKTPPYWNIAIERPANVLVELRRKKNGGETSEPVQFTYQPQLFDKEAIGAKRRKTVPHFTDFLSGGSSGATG

The target of test [3] is T3, GST-Nv-NF-kB (Ser allele) (Nematostella vectensis, UniProt A7UNT2 2-411).
T3 sequence: T2 sequence with Q21R, C66S, S207N, E215Q, V217A, E225K, A268E, D399E

The target in test [4] is T4, GST-Co-NF-kB (Capsaspora owczarzaki, UniProt F1ARL5 200-546).
T4 sequence: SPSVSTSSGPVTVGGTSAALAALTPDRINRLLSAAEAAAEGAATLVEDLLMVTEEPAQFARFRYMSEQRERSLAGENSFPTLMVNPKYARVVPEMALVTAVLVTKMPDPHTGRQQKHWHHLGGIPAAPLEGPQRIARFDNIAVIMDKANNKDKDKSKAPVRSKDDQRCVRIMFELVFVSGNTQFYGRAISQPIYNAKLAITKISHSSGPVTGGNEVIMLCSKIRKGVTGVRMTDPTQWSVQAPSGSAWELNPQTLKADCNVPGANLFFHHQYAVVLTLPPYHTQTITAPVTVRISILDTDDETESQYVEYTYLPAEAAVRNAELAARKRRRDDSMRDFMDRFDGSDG

Test [5] deals with T5, GST-Dm-Relish (Drosophila melanogaster, UniProt Q94527 99-473).
T5 sequence: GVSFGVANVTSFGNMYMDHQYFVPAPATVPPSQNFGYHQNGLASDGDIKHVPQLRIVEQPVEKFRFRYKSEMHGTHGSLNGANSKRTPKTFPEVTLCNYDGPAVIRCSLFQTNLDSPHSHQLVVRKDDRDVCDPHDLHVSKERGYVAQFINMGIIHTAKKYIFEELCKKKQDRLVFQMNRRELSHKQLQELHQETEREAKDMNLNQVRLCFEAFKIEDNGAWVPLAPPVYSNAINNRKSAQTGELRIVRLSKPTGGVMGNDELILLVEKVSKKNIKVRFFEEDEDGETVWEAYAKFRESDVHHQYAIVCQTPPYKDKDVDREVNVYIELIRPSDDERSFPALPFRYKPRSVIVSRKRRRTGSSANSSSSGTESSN

The target in test [6] is T6, GST-Aq-NF-kB (Amphimedon queenslandica, UniProt A9Y5G7 2-389).
T6 sequence: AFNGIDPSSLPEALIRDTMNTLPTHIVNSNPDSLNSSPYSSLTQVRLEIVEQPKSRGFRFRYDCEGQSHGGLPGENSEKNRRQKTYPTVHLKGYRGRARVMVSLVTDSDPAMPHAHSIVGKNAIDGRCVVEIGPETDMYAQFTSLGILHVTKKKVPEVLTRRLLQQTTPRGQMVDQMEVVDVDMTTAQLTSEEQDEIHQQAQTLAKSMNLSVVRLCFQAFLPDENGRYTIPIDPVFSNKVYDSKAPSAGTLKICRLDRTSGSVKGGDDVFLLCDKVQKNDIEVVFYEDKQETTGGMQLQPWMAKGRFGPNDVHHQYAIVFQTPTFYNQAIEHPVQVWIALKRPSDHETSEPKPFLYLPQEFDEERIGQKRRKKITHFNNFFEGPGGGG

The target in test [7] is GST-Hu-p50 (Homo sapiens, UniProt P19838 7-356).
GST-Hu-p50, sequence (P19838 7-356): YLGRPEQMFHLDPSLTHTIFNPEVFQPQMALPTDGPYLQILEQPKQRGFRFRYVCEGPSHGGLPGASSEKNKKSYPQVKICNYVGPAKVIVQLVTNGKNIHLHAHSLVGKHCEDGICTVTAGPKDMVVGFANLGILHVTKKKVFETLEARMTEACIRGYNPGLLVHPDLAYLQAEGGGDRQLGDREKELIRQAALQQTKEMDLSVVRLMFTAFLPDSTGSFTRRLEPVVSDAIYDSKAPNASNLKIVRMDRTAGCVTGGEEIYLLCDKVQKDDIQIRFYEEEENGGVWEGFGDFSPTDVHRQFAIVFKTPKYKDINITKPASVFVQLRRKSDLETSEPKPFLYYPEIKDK

Consider “CCGATTAACATCAGGGGATCTTATGATGTTAATCGGGTCTTGATTCGCTTGACGCTGCTG”, for which the binding signal was 7.32 z-score in test [1]; 7.01 z-score in test [2]; 7.89 z-score in test [3]; 3.1 z-score in test [4]; 6.67 z-score in test [5]; 6.41 z-score in test [6]. In addition, in test [7], the binding signal stood at 6.06 z-score.
Consider “CCGATTAACATCAGGGGATCACCTGATGTTAATCGGGTCTTGATTCGCTTGACGCTGCTG”, for which the binding signal in test [1] amounted to 7.26 z-score; in test [2], 5.39 z-score; in test [3], 6.05 z-score; in test [4] it was 2.95 z-score; in test [5], 9.04 z-score; in test [6], 6.68 z-score. The sequence further registered a binding signal in test [7] of 4.71 z-score.
Regarding “CCGATTAACATCAGGGGGTTTACTGATGTTAATCGGGTCTTGATTCGCTTGACGCTGCTG”, the binding signal in test [1] is 7.86 z-score; in test [2], 6.45 z-score; in test [3] it was 7.4 z-score; in test [4], 2.97 z-score; in test [5] it was 9.74 z-score; in test [6] it was 7.06 z-score. Moreover, the binding signal in test [7] is 7.11 z-score.
Consider “CCGATTAACATCACATTTTCCCCTGATGTTAATCGGGTCTTGATTCGCTTGACGCTGCTG”, for which the binding signal was determined as 6.76 z-score in test [1]; 8.07 z-score in test [2]; 10.5 z-score in test [3]; 9.7 z-score in test [4]; 3.97 z-score in test [5]; 5.38 z-score in test [6]. The sequence further returned a binding signal in test [7] of 6.01 z-score.
As for “CCGATTAACATCACTACCCCCCCTGATGTTAATCGGGTCTTGATTCGCTTGACGCTGCTG”, the binding signal in test [1] was 3.87 z-score; in test [2] it was 3.41 z-score; in test [3], 2.74 z-score; in test [4], 5.59 z-score; in test [5] it was 3.94 z-score; in test [6] it was 3.4 z-score. Also, the binding signal in test [7] worked out at 3.52 z-score.
Consider “CCGATTAACATCAGGGGACTCACTGATGTTAATCGGGTCTTGATTCGCTTGACGCTGCTG”, for which the binding signal in test [1] came to 5.12 z-score; in test [2], 4.13 z-score; in test [3] it was 4.07 z-score; in test [4] it was 3.05 z-score; in test [5], 8.85 z-score; in test [6] it was 4.46 z-score. In test [7], the binding signal was 4.32 z-score.
Take “CCGATTAACATCAATTTTTCCCGTGATGTTAATCGGGTCTTGATTCGCTTGACGCTGCTG”: the binding signal in test [1] turned out to be 3.39 z-score; in test [2], 4.95 z-score; in test [3] it was 6.62 z-score; in test [4] it was 6.5 z-score; in test [5], 2.16 z-score; in test [6] it was 4.56 z-score. Moreover, in test [7], the binding signal was found to be 3.66 z-score.
Consider “CCGATTAACATCAGGGGGGAGTATGATGTTAATCGGGTCTTGATTCGCTTGACGCTGCTG”, for which the binding signal in test [1] is 6.07 z-score; in test [2], 5.01 z-score; in test [3], 5.11 z-score; in test [4], 6.88 z-score; in test [5], 3.7 z-score; in test [6] it was 4.54 z-score. This sequence also gave a binding signal in test [7] of 6.15 z-score.
For the sequence “CCGATTAACATCACCATTTCCCCTGATGTTAATCGGGTCTTGATTCGCTTGACGCTGCTG”, the binding signal in test [1] turned out to be 5.75 z-score; in test [2], 6.95 z-score; in test [3] it was 9.62 z-score; in test [4] it was 6.17 z-score; in test [5], 2.11 z-score; in test [6] it was 4.32 z-score. Further, the binding signal in test [7] was found to be 5.3 z-score.
Consider “CCGATTAACATCAAGGGAAGTCCTGATGTTAATCGGGTCTTGATTCGCTTGACGCTGCTG”, for which the binding signal in test [1] turned out to be 3.99 z-score; in test [2], 4.16 z-score; in test [3], 2.7 z-score; in test [4], 1.08 z-score; in test [5], 7.26 z-score; in test [6], 5.77 z-score. Moreover, the binding signal in test [7] came to 2.73 z-score.
As for “CCGATTAACATCAAAAATCCCCTTGATGTTAATCGGGTCTTGATTCGCTTGACGCTGCTG”, the binding signal in test [1] stood at 10.4 z-score; in test [2], 12.3 z-score; in test [3] it was 13.5 z-score; in test [4], 4.34 z-score; in test [5] it was 10.1 z-score; in test [6], 8.57 z-score. This sequence gave a binding signal in test [7] of 8.54 z-score.
As to “CCGATTAACATCAGAAATTTCCCTGATGTTAATCGGGTCTTGATTCGCTTGACGCTGCTG”, the binding signal in test [1] worked out at 5.84 z-score; in test [2] it was 8.58 z-score; in test [3], 8.13 z-score; in test [4], 5.21 z-score; in test [5] it was 4.81 z-score; in test [6] it was 7.73 z-score. The sequence further registered a binding signal in test [7] of 5.92 z-score.

The values are drawn from PMC5700166.
